The structures appear in SMILES notation. Among all 2,300 compounds or so, about 1,500 (65%) were called active. No rule for the calls is given here. The set was probably picked from earlier hits. The list is a sample of the results.

The experiment is described as follows: PubChem AID 2252.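 Also: 100% = mean of untreated cell control wells.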 As to conditions: THP-1 viability, CellTiter-Glo luminescence, 72 h; min viability: minimum viability across concentrations, stronger effect = lower value, concentration not given here; series mostly up to 50 µM. For orientation: ATP-based viability assays read luminescence as a measure of living cells.
As for `N=c1ccccn1CC(O)COc1ccccc1` (stereo unspecified), the outcome was inactive.

Regarding `COc1cc(/C=C2/C(=O)NN(c3ccc(C)c(Cl)c3)C2=O)cc([N+](=O)[O-])c1O`, the molecule was classed as inactive.

On to `O=C(O)c1ccc(S(=O)(=O)NC2CC2)cc1`, for which the molecule was called inactive.

Regarding `C#CCOCCOCCOCCNc1nc(N2CCN(C(=O)[C@H](Cc3ccc(O)cc3)n3cc([C@@H](N)C(C)CC)nn3)CC2)nc(N2CCN(C(=O)[C@H](Cc3cc4ccccc4[nH]3)n3cc([C@@H](N)Cc4ccc(O)cc4)nn3)CC2)n1` (stereo partly specified), the call was inactive.

For `NC1=NC(c2cccc(O)c2)n2c(nc3ccccc32)N1` (stereo unspecified), the molecule was called inactive.

For `COc1ccc(CCC(=O)NCc2cn3ccccc3n2)cc1`, the call was inactive.

Turning to `O=C(NC(O)C(=O)c1ccccc1)c1ccc(F)cc1` (stereo unspecified), the molecule was called inactive.

On to `Cc1ccc(N2CC(C(=O)OCc3ccccc3F)CC2=O)cc1` (stereo unspecified), for which the outcome was inactive.

For the molecule `CCn1cc(C(=O)O)c(=O)c2cc(F)c(N3CCN(C(=S)NC(=O)c4ccccc4C)CC3)cc21`, the molecule was classed as inactive.

With `COCCN1CC(=O)N2C(c3cccc(OC)c3)c3[nH]c4ccccc4c3C[C@H]2C1=O` (stereo partly specified), the outcome was inactive.

For `O=C(NC1CCCC1)c1ccc(Br)s1`, the molecule was called inactive.

As for `Cc1cccc(NCN2C(=O)c3ccccc3C2=O)c1`, the call was inactive.

On to `Cc1cnc(NC(=O)CN2C(=O)C3CC=CCC3C2=O)s1` (stereo unspecified), for which the result was inactive.

For `CC(C)c1ccc(C2C(C#N)=C(N)Oc3c2oc(CO)cc3=O)cc1` (stereo unspecified), the outcome was inactive.

For the molecule `NC(=O)c1ccc(N=C2C(=O)Nc3ccc([N+](=O)[O-])cc32)cc1`, the molecule was classed as inactive.

In the case of `CC(/C=C\c1cccnc1)=C/C(=O)O`, the molecule was classed as inactive.

As to `NCCCCCc1nnc(SCc2ccc(Cl)cc2Cl)o1`, the molecule was called inactive.

`COc1cc2c(cc1OC)CN(C(=O)CCCN1C(=O)c3ccccc3C1=O)CC2`: the call was inactive.

Consider `CCOC(=O)C1=C(C(C)=O)C(c2cccnc2)C(C#N)=C(N)O1` (stereo unspecified), for which the call was inactive.

Regarding `O=C(CSc1nc2c(c(=O)n1-c1ccc(F)cc1)SCC2)NCc1ccco1`, the molecule was classed as inactive.

With `CC(C)n1cnnc1SCC(=O)Nc1ccc(Br)cc1F`, the molecule was called inactive.

In the case of `Cc1nn(C)c(C)c1NC(=O)c1ccc(S(=O)(=O)N(C)C)cc1`, the outcome was inactive.

For the molecule `COc1ccc(C2C3=C(CC(C)(C)CC3=O)Nc3cc4c(cc32)OCO4)cc1` (stereo unspecified), the result was inactive.

Consider `O=c1ccnc(Sc2ncccc2[N+](=O)[O-])[nH]1`, for which the outcome was inactive.

As to `CC[C@H]1OC(=O)[C@H](C)[C@@H](O[C@H]2C[C@@](C)(OC)[C@@H](O)[C@H](C)O2)[C@H](C)[C@@H](O[C@@H]2O[C@H](C)C[C@H](N(C)C)[C@H]2O)[C@](C)(O)C[C@@H](C)CN(C)[C@H](C)[C@@H](O)[C@]1(C)O`, the outcome was inactive.

With `COc1cc(NS(=O)(=O)c2ccc(NC(=S)Nc3ccccc3)cc2)nc(OC)n1`, the outcome was inactive.

For `O=C1CC(=O)CC(c2ccco2)C1`, the call was inactive.

Consider `CCn1c(CNC(=O)c2ccc(OC)cc2)nnc1SC`, for which the outcome was inactive.

For `CC(=O)c1ccc(OC(=O)c2cc3ccccc3oc2=O)cc1`, the result was inactive.

On to `COc1ccc(NC(=O)c2ccc3nc[nH]c3c2)cc1`, for which the result was inactive.

`COC(=O)c1cn(C(=O)c2ccco2)c2ccccc12`: the call was inactive.

In the case of `CCN1CCN(Cc2ccc(NC(=O)c3ccc(C)c(NC(=O)C(=O)c4c[nH]c5ccccc45)c3)cc2C(F)(F)F)CC1`, the result was inactive.

Regarding `Cn1nnnc1SCC(=O)Nc1ccccc1-c1ccccc1`, the outcome was inactive.

`CCn1c(SCC(=O)Nc2oc(-c3ccccc3)c(-c3ccccc3)c2C#N)nnc1-c1ccco1`: the molecule was classed as inactive.

For the molecule `Cc1ncc(CC(=O)n2cc(C(=O)c3cc(F)ccc3O)cn2)s1`, the molecule was called inactive.

Consider `COc1ccc(C(CC(=O)O)NC(=O)C2CCCCC2)cc1` (stereo unspecified), for which the result was inactive.

On to `O=C(c1cccs1)N1CCN(S(=O)(=O)c2ccccc2)CC1`, for which the molecule was called inactive.

With `COc1ccc(Cl)cc1NC(=O)c1cc(-c2ccccc2)on1`, the call was inactive.

For `C#CCOCCOCCOCCNc1nc(N2CCN(C(=O)[C@H](CCCCN)n3cc([C@@H](N)CC(C)C)nn3)CC2)nc(N2CCN(C(=O)[C@H](Cc3cc4ccccc4[nH]3)n3cc([C@@H](N)Cc4ccc(O)cc4)nn3)CC2)n1`, the outcome was inactive.

Take `CO[C@@]1(NC(=O)C2SC(=C(C(N)=O)C(=O)O)S2)C(=O)N2C(C(=O)O)=C(CSc3nnnn3C)CS[C@@H]21` (stereo partly specified): the outcome was inactive.

With `CC1=NOC(=O)/C1=C/c1ccc(O)cc1`, the outcome was inactive.

`Fc1ccccc1CCNCc1ccccc1`: the result was inactive.

For `CCn1cc(C(=O)O)c(=O)c2cc(F)c(N3CCN(C(=O)Nc4ccccc4)CC3)cc21`, the molecule was classed as inactive.

On to `COc1ccc(Cl)cc1S(=O)(=O)N1CCN(C(=O)c2ccco2)CC1`, for which the outcome was inactive.

Turning to `C#CCOCCOCCOCCNc1nc(N2CCN(C(=O)[C@H](Cc3ccc(O)cc3)n3cc([C@@H](N)CC(C)C)nn3)CC2)nc(N2CCN(C(=O)[C@H](Cc3ccc(O)cc3)n3cc([C@@H](N)CC(C)C)nn3)CC2)n1`, the call was inactive.

On to `O=C(O)c1ccc(CSc2nnnn2C2CCCCC2)cc1`, for which the molecule was called inactive.

On to `COC(=O)c1ccc(NC(=O)c2ccccc2N(C)S(=O)(=O)c2ccccc2)cc1`, for which the molecule was classed as inactive.

`CCOC(=O)c1sc(N)c(C(=O)OC)c1C`: the result was inactive.

As for `COc1cc(OC)nc(NC(=O)C(C)C)n1`, the molecule was called inactive.

Turning to `C[C@]1(OC(=O)/C=C/c2ccccc2)C[C@@H](O)[C@]2(O)C=CO[C@@H](O[C@@H]3O[C@H](CO)[C@@H](O)[C@H](O)[C@H]3O)[C@@H]21`, the molecule was called inactive.

Regarding `O=[N+]([O-])c1ccc(CN2CCSCC2)cc1`, the molecule was called inactive.

With `NC(=O)c1cc(S(=O)(=O)Nc2cccc(F)c2)co1`, the outcome was inactive.

Consider `O=C(N/N=C/c1ccc(F)c(F)c1)c1cc2c(s1)-c1ccccc1CC2`, for which the molecule was called inactive.

Turning to `O=C(COc1ccc(Cl)cc1)N1CCN(C2CCCC2)CC1`, the min viability amounted to 92.7% and the result was inactive.

For the molecule `O=C(/C=C/c1ccccc1)OCc1cnc(Cl)s1`, the molecule was classed as inactive.

Regarding `CCOC(=O)c1cccc(NC(=O)C2CCC(CNc3c(N4CCOCC4)c(=O)c3=O)CC2)c1` (stereo unspecified), the outcome was inactive.

In the case of `Cc1cc(C(=O)Nc2cccnc2)on1`, the molecule was called inactive.

Consider `O=c1c2ccccc2[nH]c2ccccc12`, for which the result was inactive.

As to `CCN1CCN(C(=O)c2cc3ccc(OC)cc3[nH]2)CC1`, the result was inactive.

Regarding `CC(C)(C)NC(=O)/C=C/c1ccc(C(F)(F)F)cc1`, the molecule was classed as inactive.

With `COc1cccc(CNc2nn[nH]n2)c1OC`, the molecule was classed as inactive.

Consider `Nc1ccc(S(=O)(=O)Nc2ccc(Cl)nn2)cc1`, for which the call was inactive.

As to `O=C(NC1(C(F)(F)F)C(=O)Nc2c1c(=O)[nH]c(=O)n2-c1ccccc1)c1ccncc1` (stereo unspecified), the molecule was called inactive.

Turning to `CC(C)C(NS(=O)(=O)c1cccc2nsnc12)C(=O)N1CCn2c1nc1ccccc12` (stereo unspecified), the molecule was classed as inactive.

As for `O=S(=O)(Nc1cccc(-c2cn3c(n2)SCC3)c1)c1ccc(F)cc1F`, the outcome was inactive.

As for `CCOc1ccc(N2CC(C(=O)OCC(=O)NCc3ccccc3)CC2=O)cc1` (stereo unspecified), the outcome was inactive.

For `O=C(NC(=S)Nc1c(F)cc(F)cc1Br)c1ccc2c(c1)OCCO2`, the molecule was called inactive.

Take `CCOC(=O)/C=C1/N(C)c2ccccc2C1(C)C`: the result was inactive.

Take `CCCCOc1ccc(CN2CCC(O)CC2)cc1`: the call was inactive.

For `CCO[C@H]1OC(C(=O)O)=C[C@@H](c2ccccc2)[C@@H]1CCCO`, the molecule was classed as inactive.

For `CCc1nc(SCC(=O)NCCc2ccccc2)c2c(=O)n(C)c(=O)n(C)c2n1`, the outcome was inactive.

As to `C/C(=C\C(=O)OCCCCCCCCC(=O)O)C[C@@H]1OC[C@H](C[C@@H]2O[C@H]2[C@@H](C)[C@H](C)O)[C@@H](O)[C@H]1O`, the molecule was classed as inactive.

As to `Cc1cc(C)n2nc(S(=O)(=O)Nc3c(Cl)cccc3Cl)nc2n1`, the outcome was inactive.

In the case of `COc1cccc(OC)c1C(=O)Nc1ccc(N2CCN(S(C)(=O)=O)CC2)cc1`, the result was inactive.

Turning to `O=C(c1ccccc1F)N1C(=O)c2cccc3cccc1c23`, the molecule was called inactive.

`CCc1cccc2c(C=C(C#N)C#N)cn(CC(=O)N3CCCCCC3)c12`: the outcome was inactive.

In the case of `COc1ccc(-c2cc(C(=O)Nc3ccc(S(=O)(=O)Nc4onc(C)c4C)cc3)c3ccccc3n2)cc1OC`, the outcome was inactive.

On to `O=C1C(O)=C(O)C(=O)c2ccccc21`, for which the molecule was classed as inactive.

For `Cc1cccc2cc(C(c3nnnn3Cc3ccccc3)N3CCN(C)CC3)c(=O)[nH]c12` (stereo unspecified), the molecule was called inactive.

For `O=C(C[n+]1cc(-c2ccc(Cl)cc2)n2c1CCC2)Nc1nc(-c2ccccc2)cs1`, the outcome was inactive.

For the molecule `C#CCOCCOCCOCCNc1nc(N2CCN(C(=O)[C@H](CCCCN)n3cc([C@@H](N)CO)nn3)CC2)nc(N2CCN(C(=O)[C@H](Cc3cc4ccccc4[nH]3)n3cc([C@@H](N)Cc4ccc(O)cc4)nn3)CC2)n1`, the molecule was called inactive.

As to `COc1ccc(-n2nnc3c(SCC(=O)N4CCCc5ccccc54)ncnc32)cc1`, the molecule was called inactive.

For the molecule `CC(C)(C)SCCNC(=O)c1ccccc1`, the molecule was classed as inactive.

As to `Cc1cc(C)c2c(=O)[nH]c(SCC(=O)N3CCCCC3)nc2n1`, the outcome was inactive.

Consider `CN(CC(=O)NCc1ccncc1)S(=O)(=O)c1ccccc1`, for which the outcome was inactive.

With `O=C(Nc1ccc2c(c1)OCCO2)C(=S)NCc1ccccc1`, the molecule was classed as inactive.

Turning to `CCN(CC)CCn1nc(C)nc1-c1ccccc1O`, the call was inactive.

With `CCN(CC(=O)Nc1ccc(C(=O)OC)cc1)C1CCCCC1`, the call was inactive.

For the molecule `CC(=O)NS(=O)(=O)c1ccc(Nc2ccc([N+](=O)[O-])c3nonc23)cc1`, the result was inactive.

As for `O=C(NC(CO)Cc1ccc([N+](=O)[O-])cc1)C(Cl)Cl` (stereo unspecified), the result was inactive.

Turning to `C#CCOCCOCCOCCNc1nc(N2CCN(C(=O)[C@H](Cc3cc4ccccc4[nH]3)n3cc([C@@H](N)CC(C)C)nn3)CC2)nc(N2CCN(C(=O)[C@H](Cc3cc4ccccc4[nH]3)n3cc([C@@H](N)CC(C)C)nn3)CC2)n1`, the result was inactive.

`COCCN1C(=O)C(=O)/C(=C(/O)c2cccc(OC)c2)C1c1ccncc1` (stereo unspecified): the molecule was classed as inactive.

On to `Cc1cccc(NC(=O)CSc2nc3c([nH]c4ccccc43)c(=O)n2C)c1`, for which the call was inactive.

`O=C(COc1ccc(Cl)cc1)Nc1cccc(-c2ccc3nncn3n2)c1`: the outcome was inactive.

Consider `CO[C@H]1/C=C/O[C@@]2(C)Oc3c(C)c(O)c4c(O)c(c(C=NN5CCN(C)CC5)c(O)c4c3C2=O)NC(=O)/C(C)=C\C=C\[C@H](C)[C@H](O)[C@@H](C)[C@@H](O)[C@@H](C)[C@H](OC(C)=O)[C@@H]1C`, for which the molecule was classed as inactive.
